The values below come from PubChem BioAssay AID504333 (National Center for Advancing Translational Sciences (NCATS), 2011).

The campaign covered roughly 360,000 compounds. About 16,000 (4.4%) were called active. Where a call stands in place of a potency, no number is given. Not shown: some 9% with an inconclusive outcome. The call rests on the fitted dose curve; in most records, active means well fitted inhibition curve with a large enough effect; inconclusive means small, poorly fitted or top-dose-only effect; inactive means no such curve, though single readings can be large or run the other way. For the sample, actives were picked, then their nearest neighbours and some compounds at random.
Potency means the concentration at half of the fitted maximal effect.

For this assay, the target named is Bromodomain adjacent to zinc finger domain protein 2B (Homo sapiens) (UniProt Q9UIF8). Briefly: qHTS Assay for Inhibitors of BAZ2B. Further: nearly all actives have a fitted effect of over 60% in size. Conditions: AlphaScreen BAZ2B-H3K14Ac peptide displacement; series mostly up to 114 µM. The procedure, abridged: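 BAZ2B (50 nM) with biotin-H3(5-23)K14Ac peptide (50 nM) in PBS pH 7.4, 0.01% Tween-20, preformed 30 min, then compound 30 min at room temperature; top concentration 110uM. AlphaScreen streptavidin donor/nickel chelate acceptor beads (10 ug/mL final), 20 min dark, signal read.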
Bromodomain adjacent to zinc finger domain protein 2B (Homo sapiens), sequence (Q9UIF8 whole entry, looked up, the tested form may be a part): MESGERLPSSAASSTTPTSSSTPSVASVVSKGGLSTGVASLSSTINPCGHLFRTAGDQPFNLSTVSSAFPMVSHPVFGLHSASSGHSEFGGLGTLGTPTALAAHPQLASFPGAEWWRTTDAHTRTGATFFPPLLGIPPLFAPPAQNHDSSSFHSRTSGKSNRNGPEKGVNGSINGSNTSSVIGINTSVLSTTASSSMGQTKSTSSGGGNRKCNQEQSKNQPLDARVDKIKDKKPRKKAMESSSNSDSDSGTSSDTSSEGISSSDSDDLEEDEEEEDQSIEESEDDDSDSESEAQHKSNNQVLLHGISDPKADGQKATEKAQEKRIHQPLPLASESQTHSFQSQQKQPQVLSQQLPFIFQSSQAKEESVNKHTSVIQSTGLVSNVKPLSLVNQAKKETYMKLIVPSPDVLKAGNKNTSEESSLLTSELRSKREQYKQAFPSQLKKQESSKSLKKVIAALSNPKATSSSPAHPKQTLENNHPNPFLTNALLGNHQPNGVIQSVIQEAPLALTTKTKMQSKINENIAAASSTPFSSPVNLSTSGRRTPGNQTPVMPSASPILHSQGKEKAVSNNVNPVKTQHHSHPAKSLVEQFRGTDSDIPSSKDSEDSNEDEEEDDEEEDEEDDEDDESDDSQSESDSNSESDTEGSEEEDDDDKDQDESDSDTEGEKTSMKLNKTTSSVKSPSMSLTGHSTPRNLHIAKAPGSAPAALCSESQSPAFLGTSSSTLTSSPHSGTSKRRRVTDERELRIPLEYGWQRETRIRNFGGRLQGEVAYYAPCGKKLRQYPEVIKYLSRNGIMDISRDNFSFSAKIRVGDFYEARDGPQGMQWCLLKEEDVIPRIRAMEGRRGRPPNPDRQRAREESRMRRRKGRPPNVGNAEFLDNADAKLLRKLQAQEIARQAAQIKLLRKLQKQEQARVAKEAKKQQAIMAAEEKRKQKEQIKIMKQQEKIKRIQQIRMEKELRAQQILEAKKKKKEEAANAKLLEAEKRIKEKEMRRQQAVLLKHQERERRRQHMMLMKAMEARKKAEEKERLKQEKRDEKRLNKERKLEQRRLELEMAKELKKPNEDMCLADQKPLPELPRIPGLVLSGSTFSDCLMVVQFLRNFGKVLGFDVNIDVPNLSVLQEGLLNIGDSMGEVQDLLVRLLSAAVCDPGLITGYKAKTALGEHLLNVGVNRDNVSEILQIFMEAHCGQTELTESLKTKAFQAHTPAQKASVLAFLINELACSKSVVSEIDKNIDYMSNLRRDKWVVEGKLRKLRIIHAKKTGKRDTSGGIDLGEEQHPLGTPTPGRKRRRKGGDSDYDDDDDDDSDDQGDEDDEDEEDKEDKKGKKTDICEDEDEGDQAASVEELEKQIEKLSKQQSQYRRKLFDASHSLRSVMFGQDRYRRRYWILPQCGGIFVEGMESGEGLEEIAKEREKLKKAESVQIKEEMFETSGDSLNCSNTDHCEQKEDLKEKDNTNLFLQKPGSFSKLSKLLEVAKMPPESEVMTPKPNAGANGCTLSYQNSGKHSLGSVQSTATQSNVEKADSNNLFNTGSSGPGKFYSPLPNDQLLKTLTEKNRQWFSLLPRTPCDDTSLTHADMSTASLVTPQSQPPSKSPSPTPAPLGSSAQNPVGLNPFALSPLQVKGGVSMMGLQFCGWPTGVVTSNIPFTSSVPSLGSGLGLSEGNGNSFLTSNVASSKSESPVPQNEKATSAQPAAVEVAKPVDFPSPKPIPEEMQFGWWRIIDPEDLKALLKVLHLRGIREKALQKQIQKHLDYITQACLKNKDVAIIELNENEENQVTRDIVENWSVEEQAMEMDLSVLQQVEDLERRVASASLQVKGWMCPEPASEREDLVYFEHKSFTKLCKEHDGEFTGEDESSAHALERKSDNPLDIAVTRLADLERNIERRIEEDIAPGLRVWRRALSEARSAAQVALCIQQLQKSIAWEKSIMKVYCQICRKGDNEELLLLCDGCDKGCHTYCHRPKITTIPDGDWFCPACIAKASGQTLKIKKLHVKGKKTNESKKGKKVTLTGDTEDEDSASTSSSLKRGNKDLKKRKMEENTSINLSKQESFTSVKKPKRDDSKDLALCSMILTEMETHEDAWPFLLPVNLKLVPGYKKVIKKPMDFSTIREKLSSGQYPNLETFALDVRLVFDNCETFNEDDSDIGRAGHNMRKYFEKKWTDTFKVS
(Quantitative high-throughput screening tests each substance at several concentrations.)
`N#Cc1c(-c2ccccc2)c(-c2ccccc2)n[nH]c1=O`: the Potency entry was “inactive”.
Regarding `Cc1ccc(N(CC(=O)NCC(C)c2ccccc2)S(=O)(=O)N(C)C)cc1` (configuration not stated), the Potency result was “inactive”.
Under `CCn1ccnc1CN1CCCC(C(=O)c2ccc3c4c(cccc24)CC3)C1` (configuration not stated) stands 50.1 µM (active); under `Cc1oc(-c2ccccc2F)nc1CN1CCC(C(=O)NCCc2ccc(Cl)cc2)CC1`, “inactive”.
Consider `C=CCn1c2ccccc2c2nnc(SCc3[nH]c(=O)[nH]c3C(=O)CCCCC(=O)OCC)nc21`, for which the Potency was 79.4 µM (active).
Take `O=C1CSC2(C(=O)N(Cc3ccccc3)c3ccccc32)N1c1cccc(F)c1` (configuration not stated): the Potency entry is “inactive”.
For the compound `COc1ccc(NC(=O)CCCN2C(=O)CCn3nc(-c4cn(C)c5ccccc45)cc32)cc1OC`, the Potency entry is “inactive”.
For `CCc1ccccc1NS(=O)(=O)c1ccc2nc(-c3ccccc3)[nH]c2c1`, the Potency result was “inactive”.
Take `CCOC(=O)c1csc(NC(=O)Nc2cccc(OC)c2)n1`: the Potency entry was “inactive”.
`CCn1c(=O)c(=O)n(CC)c2cc(N3CCCCC3)c(NC(=O)c3cccc(F)c3)cc21`: the Potency entry is “inactive”.
With `Cc1ccccc1-n1c(SCC(=O)Nc2cccc3ccccc23)nc(O)cc1=O`, the Potency result was “inactive”.
In the case of `CC(=O)NCCC(=O)Nc1cc(S(=O)(=O)N2CCOCC2)ccc1N1CCOCC1`, the Potency entry was “inactive”.
In the case of `CC(=O)c1c(C)n(-c2ccc(C)cc2)c2ccc(O)cc12`, the Potency result is “inactive”.
On to `Cc1ccc(-c2nc3ccccn3c2Nc2c(C)cccc2C)o1`, for which the Potency is 28.2 µM (active).
`COc1ccccc1CN1CCN(Cc2cc(OC)c(OC)cc2OC)CC1`: the Potency was 50.1 µM (active).
Regarding `CCN1CCN(CCCCOc2ccccc2F)CC1`, the Potency was 50.1 µM (active).
For `O/N=C1\CC2(Cc3nonc31)OCCO2`, the Potency result was “inactive”.
For `Cn1c2ccccc2c(=O)c2c(=O)n(Cc3ccco3)c(COc3ccccc3)nc21`, the Potency was 56.2 µM (active).
For the compound `COc1ccc2ccccc2c1CNc1nnnn1C`, the Potency result was “inactive”.
Regarding `COc1ccc(-c2nn(-c3ccccc3)cc2/C=C2/SC(=S)N(CCCC(=O)O)C2=O)c(C)c1`, the Potency was 50.1 µM (active).
As to `COc1ccc(-c2cc(C(=O)NC(Cc3c[nH]c4ccccc34)C(=O)O)c(C)o2)cc1OC` (configuration not stated), the Potency was 50.1 µM (active).
As for `Nc1nnnn1/N=C/c1cccs1`, the Potency entry is “inactive”.
Take `COc1ccc(Cl)cc1S(=O)(=O)N1CCC(c2ccncc2)CC1`: the Potency entry is “inactive”.
Turning to `Cc1ccccc1NC(=O)Cn1c(=O)n(CC2CCC(C(=O)NCCc3ccccc3)CC2)c(=O)c2ccccc21` (configuration not stated), the Potency entry was “inactive”.
The entry for `O=C(NC1(C(F)(F)F)N=C(c2ccccc2)N(C2CCCCC2)C1=O)c1ccccc1F` (configuration not stated) is “inactive”.
Turning to `COc1cc(CN(CC2CCCO2)C(=O)c2ccccc2F)cc(OC)c1OC` (configuration not stated), the Potency result was “inactive”.
As for `CCCOc1ccc(/C(O)=C2/C(=O)C(=O)N(CCN(C)C)C2c2ccc(OC)c(OC)c2)cc1` (configuration not stated), the Potency was 79.4 µM (active).
For the compound `CC1CCCCN1S(=O)(=O)c1ccc(F)c(C(=O)Nc2ccccc2C(F)(F)F)c1` (configuration not stated), the Potency entry was “inactive”.
`CC(=O)N1CCCc2cc(S(=O)(=O)N3CCC(C(=O)NCc4ccc(C)cc4)CC3)ccc21`: the Potency entry is “inactive”.
The entry for `O=C(Nc1cc(Cl)cc(Cl)c1)c1ccc2c(c1)N(Cc1cccc(Cl)c1)C(=O)c1ccccc1S2=O` (configuration not stated) is “inactive”; for `COc1ccc(CCNC(=O)CCCCn2c(=O)c3ccccc3n(Cc3ccccc3)c2=O)cc1OC` it is “inactive”.
Consider `Cc1ccccc1CNC(=O)c1cccc(NC(=O)c2nsc3ccccc23)c1`, for which the Potency entry was “inactive”.
As for `CCc1ccccc1NC(=O)N1CCC2(CC1)Oc1ccccc1C(=O)N2Cc1ccccc1F`, the Potency entry is “inactive”.
Turning to `Cn1ccc2cc(S(=O)(=O)N3CCCC(C(=O)NCc4ccccc4F)C3)ccc21` (configuration not stated), the Potency result is “inactive”.
Turning to `O=C(Cn1c(=O)nc(-c2ccccc2)c2cc(Cl)ccc21)NCc1ccc(Cl)cc1`, the Potency entry was “inactive”.
For `Cc1ccc(NC(=O)CSc2nnc3[nH]c(=O)cc(C)n23)cc1Cl`, the Potency entry is “inactive”.
For `CCOC(=O)CCc1c(C)c2ccc(OCc3nn[nH]n3)c(C)c2oc1=O`, the Potency result was “inactive”.
With `S=C(NCCc1ccccc1)NCc1ccccc1Cl`, the Potency entry is “inactive”.
On to `O=C(NCCC1=CCCCC1)c1ccc2c(c1)N(Cc1ccccc1F)C(=O)c1ccccc1S2(=O)=O`, for which the Potency result is “inactive”.
For the compound `CSc1ncc(C(=O)NCc2ccccc2Cl)c(C(F)(F)F)n1`, the Potency result is “inactive”.
The entry for `CCOc1ccc(NC(=O)C(CC(C)C)N2Cc3ccccc3C2=O)cc1` (configuration not stated) is “inactive”; for `CC1Cc2cc(S(=O)(=O)CCC(=O)Nc3ccc(F)c(Cl)c3)ccc2N1C(=O)C1CC1` (configuration not stated) it is “inactive”; for `COc1ccccc1OCc1nc2ccccc2s1` it is “inactive”.
`O=C(Nc1ccc(S(=O)(=O)N2CCC(c3nc4ccccc4s3)CC2)cc1)c1ccccc1F`: the Potency result was “inactive”.
Turning to `CC(C)CNc1ncnc2c1nnn2C`, the Potency entry was “inactive”.
On to `Cc1ccc(NC(=O)Cn2c(=O)n(-c3ccccc3)c(=O)c3c4c(sc32)CCCC4)cc1`, for which the Potency entry was “inactive”.
On to `COc1ccc(CCNc2nc(-c3ccc(Cl)cc3)cc(C(F)(F)F)n2)cc1OC`, for which the Potency result was “inactive”.
Regarding `O=C(NC1CC(=O)N(c2ccc(F)cc2)C1)C1CCCCC1` (configuration not stated), the Potency result is “inactive”.
With `CSc1ccc(/C=N/NC(=O)c2cccc(Cl)c2)cc1`, the Potency entry was “inactive”.
As to `O=C(CSc1ncc(-c2ccccc2)[nH]1)Nc1ccc(F)cc1F`, the Potency result was “inactive”.
Turning to `Nc1ccc(-c2sc(N)nc2-c2ccccc2)cc1`, the Potency was 50.1 µM (active).
Consider `COc1cccc(CC(=O)Nc2ccc(-c3csc(C)n3)cc2)c1`, for which the Potency entry was “inactive”.
Consider `COc1ccc(C)cc1NC(=O)NCc1ccccn1`, for which the Potency result is “inactive”.
Under `O=S(=O)(NCc1ccccn1)c1ccc(F)cc1` stands “inactive”; under `Cc1cc2nc(-c3ccc(NC(=O)c4cc5ccccc5o4)cc3)oc2cc1C`, “inactive”; under `O=C1c2ccccc2C(=O)c2c1cccc2N1CCN(Cc2ccccc2)CC1`, 5.01 µM (active).
The entry for `O=C(CN1C(=O)C2C3CCC(C3)C2C1=O)Oc1ccc2ccccc2c1` (configuration not stated) is “inactive”; for `COc1ccc2cc(CNc3ccc(OC)c(OC)c3)c(=O)n(CC(=O)Nc3ccccc3F)c2c1` it is “inactive”.
As for `Cc1ccc(Nc2nc(Cl)c(C=O)s2)cc1`, the Potency result is “inactive”.
On to `Cc1cccc(Nc2nc(C)nc(N)c2S(=O)(=O)c2ccccc2)c1`, for which the Potency result was “inactive”.
Under `CCOc1ccc(/C=N/NC(=O)CSc2ccccn2)cc1O` stands “inactive”; under `COC(=O)c1c(NC(=O)C(C)Oc2ccc(Cl)c(C)c2)sc(C)c1C` (configuration not stated), “inactive”; under `O=C(Nc1ccccc1Cl)N1CCC(CN2CCCC2)CC1`, “inactive”.
On to `O=C(O)c1ccc(-n2nc(-c3ccccc3)c3ccccc3c2=O)cc1`, for which the Potency entry is “inactive”.
Regarding `CC(=O)c1cc(-c2ccccc2)n(CC(=O)NC2CCCCC2)c1C`, the Potency entry is “inactive”.
Under `COc1ccc(NC(=O)CSc2nc(NS(=O)(=O)c3ccc(C)cc3)cc(=O)[nH]2)cc1` stands 50.1 µM (active); under `COC(=O)C1=CN(Cc2ccc(OC)cc2)C=C(C(=O)OC)C1c1ccc(O)c(OC)c1`, “inactive”.
